Reference: PubChem BioAssay (NCATS)
Several values for one entry are separate records, joined by “and”; a condition that tells them apart may be missing. Identical values can stand only once. Results filed as inconclusive are left out. Activity calls are given as the source filed them. Unless noted, calls come from the whole dose curve; as a rule, active = well fitted curve in the direction sought with a large enough effect; inconclusive = small, poorly fitted or top-dose-only effect, or another doubt; inactive = no such curve, though single readings can be large; an effect the other way counts as inactive or inconclusive.

Columns and labels:
[1] = biological target: Phospholipid hydroperoxide glutathione peroxidase GPX4 (Homo sapiens) (UniProt P36969); assay: Primary qHTS Assay for Inhibitors of Recombinant Selenoprotein Glutathione Peroxidase 4 (GPX4) (AID 1845192); note: nearly all actives have a fitted effect of over 65% in size; note: potency is the fitted concentration of half-maximal effect
Method in brief: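 NADPH consumption followed by fluorescence at 340/450 nm, t=0 and after 15 min at room temperature. Reaction started with cumene hydroperoxide (0.5 mM final) after 30 min compound–GPX4 preincubation; final 200 nM GPX4, 100 nM GR, 1 mM GSH, 0.5 mM NADPH.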

[2] = Cell Viability - HepG2 (AID 433; calls by dose curve;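 note: potency is the fitted concentration of half-maximal effect; cells exposed to compound for 40 hours; potency for ATP loss meaning cytotoxicity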); conditions: qHTS
Method in brief: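 Read-out is luciferase-based quantitation of cellular ATP as a measure of viable HepG2 cells after 40 h treatment at 37 °C. Signal decrease is scaled between DMSO-only and 100 uM tamoxifen controls, with AC50 fitted by the Hill equation.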

[3] = Cellular Toxicity (caspase-3) Renal Proximal Tubule (AID 667);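 note: cells exposed to compound for 16 hours at 37 °C before detection; 0% = DMSO basal and 100% = 10 µM staurosporine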
Method in brief: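 AC50 derived by standard Hill fit of concentration-response data, normalized between DMSO basal and 10 uM staurosporine as 100% stimulation. Cells: primary rat kidney proximal tubule, 16 h treatment at 37 °C.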

[4] = Cell Viability - LYMP2-008 (AID 980); note: nearly all actives have a fitted effect of over 60% in size; note: potency is the fitted concentration of half-maximal effect
Method in brief: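 Luminescent ATP read-out (CellTiter-Glo, 30 min RT) after 24 hr compound exposure at 37 C of human lymphoblastoid cells in complete medium. Decrease in ATP taken as cytotoxicity; AC50 derived by standard Hill fit of qHTS concentration-response data.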

[5] = biological target: Estrogen receptor (Homo sapiens) (UniProt P03372); assay: qHTS assay for small molecule agonists of estrogen receptor alpha signaling (AID 588514; calls by dose curve; note: nearly all actives have a fitted effect of over 70% in size; note: potency is the fitted concentration of half-maximal effect;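 for activation: 0% = vehicle only and 100% = reference agonist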)
Method in brief: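 Read-out: CCF4 fluorescence from a beta-lactamase reporter in ER-alpha-UAS-bla HEK 293 cells after 18 hrs of compound exposure at 37 C. Normalized to 20 nM 17-beta-estradiol (100%) and DMSO (0%).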

[6] = biological target: Glucocorticoid receptor (Homo sapiens) (UniProt P04150); assay: qHTS assay for small molecule antagonists of glucocorticoid receptor signaling (AID 588533; active = well fitted inhibition curve with a large enough effect in the signal ratio, with a control signal flat, not every such curve was filed as active; the % refers to the signal ratio;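 note: cells stimulated with 2 nM dexamethasone as agonist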; note: potency is the fitted concentration of half-maximal effect)
Method in brief: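 Antagonist-mode qHTS: compound titrations added to GRE-bla HeLa cells, then dexamethasone 2 nM final; 18 h, 37 C. CCF4 FRET fluorescence normalized to dexamethasone and DMSO; IC50 from Hill fit.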

[7] = qHTS assay for small molecule antagonists of peroxisome proliferator-activated receptor delta signaling (AID 588535; active = well fitted inhibition curve with a large enough effect in the signal ratio, with a control signal flat, not every such curve was filed as active; the % refers to the signal ratio; note: potency is the fitted concentration of half-maximal effect;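 for max response: cells co-treated with a PPAR-delta agonist as stimulator during compound exposure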); conditions: HEK293T PPARd-UAS-bla, beta-lactamase FRET ratio, 18 h; 460 nm channel
Method in brief: (§1)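 Antagonist-mode qHTS using GeneBLAzer PPAR-delta-UAS-bla HEK293T cells; compound exposure 18 hrs at 37 C over a titration. Ratiometric CCF4 fluorescence at 460/530 nm; concentration-response points fitted to the Hill equation.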

[8] = biological target: Peroxisome proliferator-activated receptor delta (Homo sapiens) (UniProt Q03181); assay: as above
Method in brief: as §1

[9] = biological target: Peroxisome proliferator-activated receptor gamma (Homo sapiens) (UniProt P37231); assay: qHTS assay for small molecule antagonists of peroxisome proliferator-activated receptor gamma signaling (AID 588537; active = well fitted inhibition curve with a large enough effect in the signal ratio, with a control signal flat, not every such curve was filed as active; the % refers to the signal ratio;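 note: reporter cells co-stimulated with 50 nM rosiglitazone agonist during compound treatment; % of control where 0% means no effect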)
Method in brief: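 Cell-based beta-lactamase assay; GW9662 served as the antagonist control. Stimulation used rosiglitazone, final 50 nM, 16 h, 37 C.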

[10] = biological target: Vitamin D3 receptor (Homo sapiens) (UniProt P11473); assay: qHTS assay for small molecule antagonists of vitamin D receptor signaling (AID 588541; calls by dose curve;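 note: receptor activated by calcitriol during compound treatment; series mostly up to about 77 µM; % is set by controls: 0 for no effect and ±100 for the full control effect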)
Method in brief: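 Antagonist-mode beta-lactamase reporter assay: HEK293T VDR-UAS-bla cells were exposed to titrated compound alongside 1-alpha,25-dihydroxyvitamin D3 at 3 nM final for 16 h. Values were normalized to the 50 nM agonist control and DMSO basal, with IC50 and efficacy from Hill equation fits.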

[11] = qHTS assay for cell viability of the p53RE-bla HCT-116 cell line (AID 743292); note: % is set by controls: 0 for no effect and ±100 for the full control effect; nearly all actives have a fitted effect of over 55% in size
Method in brief: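 ATP-based luminescent viability (CellTiter-Glo, 30 min RT) after 16 h compound treatment at 37 C of p53RE-bla HCT-116 cells, seeded at 4,000 cells/well and rested 5 h before dosing.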

[12] = Cell Viability - LYMP2-007 (AID 979);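 note: cells exposed to compound for 24 h before reading; 0% = DMSO only and the negative end = 92 µM tetraoctylammonium bromide; nearly all actives have a fitted effect of over 60% in size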
Method in brief: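 qHTS cytotoxicity: 2500 cells/well, 5 hr 37 C settle, compound 24 hr 37 C, CellTiter-Glo 30 min RT, luminescence. Decrease in ATP = toxicity. AC50 by standard Hill equation; tetraoctylammonium bromide positive control.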

[13] = biological target: Bile acid receptor (Homo sapiens) (UniProt Q96RI1); assay: qHTS assay for small molecule antagonists of farnesoid X receptor signaling (AID 588526; calls by dose curve; note: % is set by controls: 0 for no effect and ±100 for the full control effect)
Method in brief: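 Beta-lactamase reporter antagonist mode: HEK293T FXR-UAS-bla cells, titrated compound, CDCA stimulation, 16 h 37 C, CCF4 dye 2 h RT. Data normalized to CDCA 50 uM and DMSO; Hill-fit IC50.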

[14] = qHTS assay for small molecule agonists of the antioxidant response element (ARE) signaling pathway (AID 651741; active = well fitted activation curve with a large enough effect in the signal ratio; the % refers to the signal ratio; note: potency is the fitted concentration of half-maximal effect; for activation: % of control where 0% means no effect)
Method in brief: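 Agonist activity is measured as ARE-driven beta-lactamase expression in a stable HepG2 reporter line, using 16 h compound treatment at 37 C and a FRET substrate fluorescence readout after 2 h.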

[15] = qHTS assay for small molecule activators of the nuclear factor-kappa B (NF-kB) signaling pathway (AID 651749; active = well fitted activation curve with a large enough effect in the signal ratio; the % refers to the signal ratio; note: series mostly up to about 77 µM; % of control where 0% means no effect); conditions: NF-kB-bla ME-180 cells, beta-lactamase FRET ratio, 16 h; stronger effect = higher value
Method in brief: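 FRET-based beta-lactamase detection in ME-180 cells reports NF-kB response-element-driven transcription following overnight (16 hr) compound treatment.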

[16] = qHTS assay to identify small molecules that stimulate interleukin-8 (IL-8) secretion (AID 651758; active = well fitted activation curve with a large enough effect in the signal ratio; the % refers to the signal ratio; note: potency is the fitted concentration of half-maximal effect; for activation: 0% is about no effect)
Method in brief: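 Secreted IL-8 measured homogeneously by TR-FRET (two labelled anti-IL-8 antibodies, 1-3 h at room temperature) after a 16 h, 37 C compound treatment of THP-1 cells at 2000 cells/well.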

[17] = biological target: Nuclear receptor ROR-gamma (Homo sapiens) (UniProt P51449); assay: qHTS assay for small molecule antagonists of the retinoid-related orphan receptor gamma (ROR-gamma) signaling pathway (AID 651802); note: nearly all actives have a fitted effect of over 60% in size; note: potency is the fitted concentration of half-maximal effect
Method in brief: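 Luciferase read-out: ONE-Glo luminescence after 30 min at room temperature, following 16hr doxycycline induction at 37C, 5% CO2 of CHO cells with TET-inducible ROR and RORE-LUC reporter; decreased luminescence = reduced reporter activity.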

[18] = biological target: Ubiquitin carboxyl-terminal hydrolase 1 (Homo sapiens) (UniProt O94782); assay: Inhibitors of USP1/UAF1: Pilot qHTS (AID 504865); note: nearly all actives have a fitted effect of over 35% in size; note: potency is the fitted concentration of half-maximal effect
Method in brief: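 In 50mM HEPES pH 7.8 containing 0.5mM EDTA, 1mM TCEP, 0.1 mg/ml BSA and 0.01% Tween-20, 1nM USP1/UAF1 is exposed to compound for 15 min, then Ub-Rho (150nM final) is added and fluorescence is read over time.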

[19] = MultiTox-Fluor Cytotoxicity Assay - LYMP1-001 - Dead Cells (AID 946); note: potency is the fitted concentration of half-maximal effect
Method in brief: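 Cytotoxicity as increased dead-cell protease fluorescence (bis-AAF-R110, 485/520 nm), read 60 min after MultiTox-Fluor reagent. Human lymphoblastoid line exposed 16 h; Hill-fitted AC50, with DMSO as 0% and 15 uM tetraoctylammonium bromide as 100%.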

[20] = Cell Viability - MRC5 (AID 434; calls by dose curve;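 note: potency is the fitted concentration of half-maximal effect; cells exposed to compound for 40 hours at 37 °C; potency reflects cytotoxicity seen as loss of intracellular ATP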); conditions: MRC5 lung fibroblast viability, qHTS
Method in brief: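 AC50 values come from Hill-equation fits of intracellular ATP loss, measured by CellTiter-Glo luminescence. Normal lung fibroblasts (MRC5) had 40 hr compound treatment at 37 C, normalized between DMSO and 100 uM tamoxifen.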

Sequence of Ubiquitin carboxyl-terminal hydrolase 1 (Homo sapiens) (O94782 whole entry, looked up): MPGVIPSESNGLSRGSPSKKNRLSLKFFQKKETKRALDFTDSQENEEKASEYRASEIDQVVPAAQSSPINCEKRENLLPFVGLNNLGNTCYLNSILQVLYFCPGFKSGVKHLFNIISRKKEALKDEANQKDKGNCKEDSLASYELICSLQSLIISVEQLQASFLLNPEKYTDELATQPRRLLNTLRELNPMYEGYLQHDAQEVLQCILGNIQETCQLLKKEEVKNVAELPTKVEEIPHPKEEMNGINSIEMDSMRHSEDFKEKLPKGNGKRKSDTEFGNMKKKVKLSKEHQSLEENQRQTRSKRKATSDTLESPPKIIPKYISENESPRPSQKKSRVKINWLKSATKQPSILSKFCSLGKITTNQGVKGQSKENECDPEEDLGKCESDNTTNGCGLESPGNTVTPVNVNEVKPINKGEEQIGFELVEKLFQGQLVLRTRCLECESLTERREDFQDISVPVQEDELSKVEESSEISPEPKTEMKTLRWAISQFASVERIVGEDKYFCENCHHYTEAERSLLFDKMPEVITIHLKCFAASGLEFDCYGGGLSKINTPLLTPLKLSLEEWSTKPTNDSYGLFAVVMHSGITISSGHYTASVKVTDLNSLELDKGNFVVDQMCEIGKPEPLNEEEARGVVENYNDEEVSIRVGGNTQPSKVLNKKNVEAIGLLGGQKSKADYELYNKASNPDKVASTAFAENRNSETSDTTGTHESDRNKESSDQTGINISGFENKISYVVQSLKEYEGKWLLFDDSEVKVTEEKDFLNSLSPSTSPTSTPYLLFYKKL
Sequence of Bile acid receptor (Homo sapiens) (Q96RI1 whole entry, looked up): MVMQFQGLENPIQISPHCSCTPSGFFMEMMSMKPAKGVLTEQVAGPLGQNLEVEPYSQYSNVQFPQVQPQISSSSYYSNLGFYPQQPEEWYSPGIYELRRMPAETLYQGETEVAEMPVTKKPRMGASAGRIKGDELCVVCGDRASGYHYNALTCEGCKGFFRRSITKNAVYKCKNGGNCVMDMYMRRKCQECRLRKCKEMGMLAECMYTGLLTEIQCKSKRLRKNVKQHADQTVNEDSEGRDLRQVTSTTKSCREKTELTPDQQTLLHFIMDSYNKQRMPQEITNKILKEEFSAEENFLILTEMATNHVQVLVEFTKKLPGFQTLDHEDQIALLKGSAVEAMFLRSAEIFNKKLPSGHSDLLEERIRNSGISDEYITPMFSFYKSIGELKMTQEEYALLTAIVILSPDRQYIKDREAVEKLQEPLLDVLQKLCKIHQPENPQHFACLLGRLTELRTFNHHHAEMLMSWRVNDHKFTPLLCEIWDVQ
Sequence of Peroxisome proliferator-activated receptor gamma (Homo sapiens) (P37231 whole entry, looked up): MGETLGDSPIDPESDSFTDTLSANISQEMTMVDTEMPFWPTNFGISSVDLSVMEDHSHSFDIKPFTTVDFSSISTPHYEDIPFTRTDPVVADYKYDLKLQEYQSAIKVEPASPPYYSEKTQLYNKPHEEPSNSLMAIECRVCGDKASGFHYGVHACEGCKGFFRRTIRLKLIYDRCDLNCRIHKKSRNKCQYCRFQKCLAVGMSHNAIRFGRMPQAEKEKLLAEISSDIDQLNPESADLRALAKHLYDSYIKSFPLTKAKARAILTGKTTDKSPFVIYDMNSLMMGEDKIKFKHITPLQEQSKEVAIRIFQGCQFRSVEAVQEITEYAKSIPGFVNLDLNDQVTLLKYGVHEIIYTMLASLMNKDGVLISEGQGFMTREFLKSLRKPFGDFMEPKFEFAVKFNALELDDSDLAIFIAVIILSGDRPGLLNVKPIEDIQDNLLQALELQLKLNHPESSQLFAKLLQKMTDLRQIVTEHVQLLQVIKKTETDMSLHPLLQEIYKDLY
Sequence of Estrogen receptor (Homo sapiens) (P03372 whole entry, looked up): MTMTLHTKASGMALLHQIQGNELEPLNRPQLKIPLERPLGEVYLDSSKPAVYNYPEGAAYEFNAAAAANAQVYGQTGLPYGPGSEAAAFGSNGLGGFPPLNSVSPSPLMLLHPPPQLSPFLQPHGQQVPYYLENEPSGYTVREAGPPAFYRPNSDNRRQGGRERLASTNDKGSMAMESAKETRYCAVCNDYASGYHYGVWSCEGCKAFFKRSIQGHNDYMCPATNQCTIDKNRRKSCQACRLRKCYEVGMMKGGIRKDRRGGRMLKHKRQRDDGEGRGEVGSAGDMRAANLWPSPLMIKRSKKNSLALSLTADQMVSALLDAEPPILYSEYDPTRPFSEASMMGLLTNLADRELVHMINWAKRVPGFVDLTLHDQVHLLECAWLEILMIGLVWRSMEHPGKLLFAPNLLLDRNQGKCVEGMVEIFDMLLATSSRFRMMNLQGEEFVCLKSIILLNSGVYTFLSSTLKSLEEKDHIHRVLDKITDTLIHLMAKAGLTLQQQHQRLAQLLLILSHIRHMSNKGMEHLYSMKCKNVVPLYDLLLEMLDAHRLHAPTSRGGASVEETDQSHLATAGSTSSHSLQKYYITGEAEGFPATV
Sequence of Nuclear receptor ROR-gamma (Homo sapiens) (P51449 whole entry, looked up): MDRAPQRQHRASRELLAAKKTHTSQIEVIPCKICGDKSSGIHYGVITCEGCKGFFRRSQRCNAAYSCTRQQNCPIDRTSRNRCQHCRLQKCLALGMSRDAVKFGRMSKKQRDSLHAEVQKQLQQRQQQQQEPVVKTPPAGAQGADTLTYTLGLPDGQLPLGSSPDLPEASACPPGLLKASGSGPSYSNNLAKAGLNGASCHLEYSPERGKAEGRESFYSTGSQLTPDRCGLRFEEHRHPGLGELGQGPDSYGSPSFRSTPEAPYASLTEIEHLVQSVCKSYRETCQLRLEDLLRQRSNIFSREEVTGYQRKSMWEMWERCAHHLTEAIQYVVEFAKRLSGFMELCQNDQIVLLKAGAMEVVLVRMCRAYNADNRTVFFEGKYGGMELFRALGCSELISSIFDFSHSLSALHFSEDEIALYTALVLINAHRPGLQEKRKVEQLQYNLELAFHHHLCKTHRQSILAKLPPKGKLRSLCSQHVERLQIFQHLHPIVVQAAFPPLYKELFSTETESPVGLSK
Sequence of Peroxisome proliferator-activated receptor delta (Homo sapiens) (Q03181 whole entry, looked up): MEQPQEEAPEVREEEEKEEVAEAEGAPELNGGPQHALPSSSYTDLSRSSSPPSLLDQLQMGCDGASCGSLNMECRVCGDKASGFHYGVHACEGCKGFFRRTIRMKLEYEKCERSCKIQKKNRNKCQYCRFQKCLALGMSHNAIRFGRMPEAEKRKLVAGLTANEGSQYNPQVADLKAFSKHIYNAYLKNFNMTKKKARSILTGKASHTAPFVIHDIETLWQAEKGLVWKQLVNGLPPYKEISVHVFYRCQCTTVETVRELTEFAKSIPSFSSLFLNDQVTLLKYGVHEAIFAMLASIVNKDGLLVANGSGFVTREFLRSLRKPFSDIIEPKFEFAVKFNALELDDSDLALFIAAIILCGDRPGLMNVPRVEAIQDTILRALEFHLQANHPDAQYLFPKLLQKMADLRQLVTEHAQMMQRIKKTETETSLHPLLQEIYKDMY
Sequence of Glucocorticoid receptor (Homo sapiens) (P04150 whole entry, looked up): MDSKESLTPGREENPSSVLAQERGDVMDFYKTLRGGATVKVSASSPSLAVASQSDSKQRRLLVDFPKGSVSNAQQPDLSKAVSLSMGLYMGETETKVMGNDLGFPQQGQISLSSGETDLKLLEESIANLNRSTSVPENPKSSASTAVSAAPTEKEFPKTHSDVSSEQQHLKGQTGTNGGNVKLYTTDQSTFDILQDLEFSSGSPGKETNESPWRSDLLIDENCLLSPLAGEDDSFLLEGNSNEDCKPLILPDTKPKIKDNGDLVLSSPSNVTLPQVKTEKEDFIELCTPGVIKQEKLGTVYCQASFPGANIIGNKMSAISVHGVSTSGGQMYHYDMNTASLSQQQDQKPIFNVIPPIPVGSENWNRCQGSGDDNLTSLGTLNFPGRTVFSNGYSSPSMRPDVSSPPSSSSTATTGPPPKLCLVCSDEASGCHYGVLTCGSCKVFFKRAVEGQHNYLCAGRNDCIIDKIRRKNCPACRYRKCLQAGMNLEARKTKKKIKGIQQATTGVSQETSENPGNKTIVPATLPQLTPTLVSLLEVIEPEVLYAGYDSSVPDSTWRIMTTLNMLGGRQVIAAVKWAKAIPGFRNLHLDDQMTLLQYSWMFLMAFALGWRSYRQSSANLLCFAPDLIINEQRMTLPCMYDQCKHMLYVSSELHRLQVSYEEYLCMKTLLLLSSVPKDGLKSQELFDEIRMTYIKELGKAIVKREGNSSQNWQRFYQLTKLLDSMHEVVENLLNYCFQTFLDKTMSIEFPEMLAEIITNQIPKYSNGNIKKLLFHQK
Sequence of Phospholipid hydroperoxide glutathione peroxidase GPX4 (Homo sapiens) (P36969 whole entry, looked up): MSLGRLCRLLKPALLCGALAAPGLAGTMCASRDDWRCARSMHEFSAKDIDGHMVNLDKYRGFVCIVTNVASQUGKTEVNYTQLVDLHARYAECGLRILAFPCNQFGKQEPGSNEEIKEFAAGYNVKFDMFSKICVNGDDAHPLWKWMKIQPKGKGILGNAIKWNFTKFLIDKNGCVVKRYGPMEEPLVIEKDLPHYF
Sequence of Vitamin D3 receptor (Homo sapiens) (P11473 whole entry, looked up): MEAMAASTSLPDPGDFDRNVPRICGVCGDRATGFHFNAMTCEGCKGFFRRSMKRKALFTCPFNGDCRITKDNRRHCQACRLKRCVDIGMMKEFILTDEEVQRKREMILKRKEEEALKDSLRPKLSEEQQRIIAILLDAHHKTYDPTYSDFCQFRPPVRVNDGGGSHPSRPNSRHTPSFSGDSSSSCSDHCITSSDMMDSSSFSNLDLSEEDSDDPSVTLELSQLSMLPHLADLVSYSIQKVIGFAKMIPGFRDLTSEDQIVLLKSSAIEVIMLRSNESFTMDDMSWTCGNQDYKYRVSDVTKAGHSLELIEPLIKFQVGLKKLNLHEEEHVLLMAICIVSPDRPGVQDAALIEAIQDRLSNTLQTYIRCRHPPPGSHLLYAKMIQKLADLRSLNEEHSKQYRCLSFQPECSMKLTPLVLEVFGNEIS

Cc1cnc(C(=O)N[C@H]2CCCCC/C=C/[C@@H]3C[C@@]3(C(=O)NS(=O)(=O)C3CC3)NC(=O)[C@@H]3C[C@@H](Oc4nc5ccccc5c5ccccc45)CN3C2=O)cn1
active: Potency [1] 3.98 µM

Cc1ccc(N)c([N+](=O)[O-])c1
inactive: Potency [2] > 92 µM | outcome [3] | Potency [4] | Potency [5] | Potency [6] | Potency [8] | outcome [9] | outcome [10] | Potency [11]
-16.3% and -11.9%: max response [7]

C=Cc1ccccc1Cl
-3.33%: max response [7]
inactive: Potency [2] > 92 µM | Potency [12] | Potency [5] | outcome [13] | Potency [6] | Potency [8] | outcome [10] | Potency [14] | activation [15] -1.19% | Potency [16] | Potency [17] | Potency [11]

C[C@H](CCC(=O)O)[C@H]1CC[C@H]2[C@@H]3CC[C@@H]4C[C@H](O)CC[C@]4(C)[C@@H]3C[C@H](O)[C@]12C
inactive: Potency [1]

N#Cc1c(N2C[C@@H]3NCCO[C@H]3C2)c(F)cc2c(=O)c(C(=O)O)cn(C3CC3)c12
inactive: Potency [1]

CCN1/C(=C/C=C/C=C/c2sc3ccccc3[n+]2CC)Sc2ccccc21
active: Potency [18] 22.4 µM | Potency [1] 7.94 µM

C[C@@H](O)[C@H]1C(=O)N2C(C(=O)O)=C(S[C@@H]3CN[C@H](C(=O)Nc4cccc(C(=O)O)c4)C3)[C@H](C)[C@H]12
inactive: Potency [1]

O=C1c2ccccc2C(=O)C1c1ccc2ccccc2n1
inactive: Potency [6] | outcome [9] | outcome [10] | activation [15] -1.78% and 4.34%
active: Potency [5] 1 µM | Potency [14] 1.37 µM and 1.5 µM

COc1ccc(CNc2nc(N3CCC[C@H]3CO)ncc2C(=O)NCc2ncccn2)cc1Cl
inactive: Potency [1]

Clc1cc(Cl)c(Cl)cc1Cl
10.3% and -6.5%: max response [7]
inactive: Potency [2] > 92 µM | Potency [5] | Potency [6] | Potency [8] | outcome [9] | Potency [14] | activation [15] 0.515% and -2% | Potency [17]

S=C1NC=NC2N=CNC12 (configuration not stated)
active: Potency [2] 1.23 µM | Potency [14] 23.7 µM | Potency [16] 42.2 µM
inactive: Potency [19] | Potency [12] | Potency [18] | activation [15] 1.89% | Potency [17]

CN(C)CCCCCCN(C)C
53.3%: max response [7]
inactive: Potency [20] > 92 µM | outcome [3] | Potency [18] | outcome [13] | Potency [6] | Potency [8] | outcome [10] | Potency [14]

CC(C)(C)NC(=O)[C@@H]1C[C@@H]2CCCC[C@H]2CN1C[C@@H](O)[C@H](Cc1ccccc1)NC(=O)[C@H](CC(N)=O)NC(=O)c1ccc2ccccc2n1
inactive: Potency [1]

CN(C)C=O
inactive: Potency [2] > 92 µM | outcome [3] | Potency [5] | outcome [13] | outcome [9] | Potency [14] | activation [15] 0.506% and -0.104% and -1.7% | Potency [16] | Potency [17] | Potency [11]

C=CC(=O)OCCOCCOCCOCCOC(=O)C=C
active: Potency [19] 50.1 µM | Potency [4] 25.1 µM | Potency [6] 39.8 µM | Potency [8] 28.2 µM | Potency [14] 42.2 µM and 37.6 µM | Potency [17] 11.9 µM and 21.1 µM
inactive: Potency [2] > 92 µM | outcome [3] | Potency [11]
-103%: max response [7]

CC(=O)O[C@]1(C(C)=O)CC[C@H]2[C@@H]3C=C(C)C4=CC(=O)CC[C@@H]4[C@H]3CC[C@@]21C
inactive: Potency [1]

CCCCCCCCO
-13.8% and 47.8%: max response [7]
inactive: Potency [2] > 92 µM | Potency [19] | Potency [12] | Potency [5] | Potency [6] | Potency [8] | outcome [9] | outcome [10] | Potency [14] | Potency [17] | Potency [11]

COc1ccccc1CNc1nc(-c2ccc(C(=O)N(C)C)cc2)nc2ccccc12
inactive: Potency [18]

COCC(=O)O
inactive: outcome [3] | Potency [5] | Potency [6] | Potency [8] | outcome [9] | outcome [10] | Potency [14] | activation [15] 0.0746% and -0.444% | Potency [17] | Potency [11]
5.18% and 13.7%: max response [7]

COc1ccc2[nH]cc(CCNc3ncncc3-c3ccccc3C(F)(F)F)c2c1
inactive: Potency [18]

Nc1ccc(Cl)cc1Cl
65.7% and 18%: max response [7]
inactive: Potency [20] > 92 µM | outcome [3] | Potency [12] | Potency [4] | Potency [5] | outcome [13] | Potency [6] | Potency [8] | outcome [9] | activation [15] 0.288% and 1.41% | Potency [17]

Cc1cccc([N+](=O)[O-])c1C
-14.5% and -6.43%: max response [7]
inactive: outcome [3] | Potency [19] | Potency [5] | Potency [8] | outcome [9] | outcome [10] | Potency [14] | activation [15] -0.813% and -0.315% | Potency [16] | Potency [11]
